# Screening data deposited in PubChem by The Scripps Research Institute Molecular Screening Center.
# KLK7 zymogen act: proKLK7 (human) activation, primary screen; activation, % at 7 µM; 370,000 tested, 0.9% active; AID 652039; purified proKLK7, EDANS-DABCYL substrate fluorescence; 100% is mature enzyme control, 0% vehicle;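 active = activation above the mean of all tested compounds plus 3 SD, computed per campaign excluding outliers beyond control limits, cut at about 13% in these data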
# Target sequence (P49862 whole entry, looked up): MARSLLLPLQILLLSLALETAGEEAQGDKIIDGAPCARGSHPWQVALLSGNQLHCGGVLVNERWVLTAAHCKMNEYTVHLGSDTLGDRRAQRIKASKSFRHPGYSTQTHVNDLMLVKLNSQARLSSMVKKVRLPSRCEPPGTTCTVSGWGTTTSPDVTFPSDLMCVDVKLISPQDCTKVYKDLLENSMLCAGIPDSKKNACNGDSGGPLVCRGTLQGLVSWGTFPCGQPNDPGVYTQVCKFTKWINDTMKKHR
# PLCb3 inh: blocks human PLC-beta3 enzyme activity. inhibition, % at 12.2 µM. Purified PLC-beta3, fluorogenic substrate, fluorescence. 370,000 tested, 0.18% active. Q01970; in the data active = inhibition above about 11%;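 also: 0% = median of compound wells on plate and 100% = full blocker control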
# ADAM10 inh: ADAM10 inhibition, QFRET primary screen; O14672; recombinant ADAM10, EDANS/DABCYL FRET peptide cleavage, 3 h; 370,000 tested, 0.62% active; AID 720582; inhibition, % at 7 µM;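 active = inhibition above a per-campaign cutoff equal to the mean of compounds falling between control-based bounds plus 3 SD, cut at about 20% in these data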;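 also: 0% = DMSO wells while the 100% control is not disclosed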
# ADAM17 inh: inhibitors of human ADAM17. recombinant ADAM17, EDANS/DABCYL FRET peptide cleavage. AID 720648. 370,000 tested, 0.83% active. inhibition, % at 6.95 µM. P78536;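 active = inhibition above the mean of compounds lying between control limits plus 3 SD, set per campaign, cut at about 8.5% in these data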;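 also: 0% = DMSO-only wells as the low control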
# PLCg1 inh: PLC-gamma1 (human) inhibition, primary screen. P19174. purified PLC-gamma1, fluorogenic substrate, fluorescence. inhibition, % at 12.2 µM. 370,000 tested, 0.84% active; in the data active = inhibition above about 9.5%
# KLK7 act conf: proKLK7 activation, confirmation | shares compounds with KLK7 zymogen act | purified proKLK7, EDANS-DABCYL substrate fluorescence; scaled: vehicle 0, mature enzyme 100 | activation, % at 7 µM | 3,200 tested, 68% active | AID 686949;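 active = activation, as change over the incubation, above the mean of all tested compounds plus 3 SD, cut at about 13% in these data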
# EDANS-DABCYL int: fluorescence interference counter-screen for KLK7 activators | shares compounds with KLK7 zymogen act | EDANS-DABCYL substrate fluorescence interference, no enzyme, 4 h; solvent 0%, active enzyme control 100% | activation, % at 7 µM | 3,200 tested, 80% active;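 active = activation above the all-compound mean plus 3 SD, ignoring values outside control-based bounds, cut at about 4.8% in these data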;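 also: value is the 4 h activation minus the activation read at time zero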
# K7 EDANS ctr: counter-screen for kallikrein-7 activators: EDANS-DABCYL interference, dose response | shares compounds with KLK7 zymogen act | EDANS-DABCYL peptide fluorescence interference, no enzyme | EC50, µM | 250 tested, 20% active | AID 720493;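 active = compounds that raise the fluorescence signal in this interference counterscreen, with EC50 at or below 10 µM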;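 also: intact quenched peptide substrate alone read at 355 nm excitation and 520 nm emission; signal is fluorescence gain from T0 to T4 after four hours at room temperature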
# * = called active by the depositor; i = inactive; x = no result given. Only some compounds are listed: those with a hit (about 2.9% of all), similar ones and a draw of the others.
SMILES,KLK7 zymogen act,PLCb3 inh,ADAM10 inh,ADAM17 inh,PLCg1 inh,KLK7 act conf,EDANS-DABCYL int,others
C=CCN1[C@H](Cc2ccccc2)COc2cc(N3CCSCC3)ccc2S1(=O)=O,0.0,1.4,6.8,-0.4,0.7,x,x,
CCCCNC(=O)C[C@@H]1C[C@@]2(C(=O)OCC)CCC=C2N(Cc2ccc(Cl)cc2Cl)C1=O,0.3,-1.1,-6.7,1.3,0.2,x,x,
COCCn1nnnc1CN(Cc1cc2cc(OC)c(OC)cc2[nH]c1=O)C1CCCC1,17.7*,i,i,-196.0,i,-11.3,-9.7,
CC(C)OC(=O)c1c(N)n(CCCN2CCOCC2)c2nc3ccccc3nc12,28.2*,i,i,i,i,8.9,7.4*,
COc1ncccc1-c1cnc2cccnn12,33.9*,i,i,-362.9,i,58.1*,58.5*,
C=CCOC(=O)C(C#N)c1nc2ccccc2nc1N1CCN(c2ccccc2OC)CC1 (stereo not given),-0.9,-21.7,-18.2,-10.6,-24.6,x,x,
CNc1cncc(-c2ccc(S(C)(=O)=O)cc2)n1,84.5*,i,i,i,i,66.3*,65.5*,
CC(C)CC1=NN2C(=N)/C(=C\c3coc4ccccc4c3=O)C(=O)N=C2S1,24.0*,-205.4,-111.6,-38.5,-180.2,24.1*,22.8*,
COc1ccc(C(=O)/C=C/c2ccc(O)cc2)cc1,17.6*,-89.3,-104.7,-20.3,-72.6,4.3,5.5*,
CCN1CCSc2ccc(C(=O)NCc3cccc(Br)c3)cc21,5.9,i,i,-319.4,i,x,x,
C=CCn1c(SCC(=O)Nc2ccccc2C)nnc1-c1ccncc1,0.7,-1.2,-8.5,-1.1,-2.2,x,x,
CN(C)c1ccc2nc3ccc(=O)cc-3sc2c1,54.3*,-386.9,-55.6,-15.6,-298.0,142.5*,132.7*,
Cn1c(CNC(=O)CNC(=O)c2ccccc2)cc(=O)n(C)c1=O,0.1,0.7,-6.6,-2.6,1.5,x,x,
COC(=O)C[C@H]1CC[C@@H]2[C@H](COc3ccc(NC(=O)c4cccc(Cl)c4)cc3C(=O)N2C)O1,0.0,4.1,0.2,-2.8,3.8,x,x,
CNC(=O)c1cc2c(=O)n3cccc(C)c3nc2n(C(C)C)c1=N,90.6*,i,i,i,i,70.7*,71.1*,
Cc1ccc(CNC(=O)C2CCCN(c3ncnc4c3nc3n4CCCCC3)C2)cc1 (stereo not given),0.0,-5.2,-14.1,2.0,-0.8,x,x,
COc1ccc2c(c1)C(=O)CC(O)(C(F)F)O2 (stereo not given),45.3*,-440.1,i,-222.7,-402.1,40.0*,32.8*,
O=c1[nH]c(C2CCN(S(=O)(=O)c3ccc(S(=O)(=O)NC4CC4)cc3)CC2)nc2c1nnn2Cc1ccc(F)cc1,-0.2,-9.6,11.2,0.6,-0.2,x,x,
CCC(N=c1cc(-c2ccc(OC)c(OC)c2)oc2ccc(C)cc12)C(=O)O (stereo not given),19*,i,i,-163,i,29*,26*,
Cn1c(=O)c2cc(NC(=S)NC3CC3)ccc2n1Cc1ccccc1,16.3*,-296.8,i,-234.7,-213.8,10.3,13.8*,
COC(=O)Cc1ccc(OC2(C)CCN(Cc3csc4ccccc34)C2)cc1 (stereo not given),-0.3,0.1,-14.1,1.0,3.4,x,x,
c1ccn2cc(C34CC5CC(CC(C5)C3)C4)nc2c1,-0.5,-6.8,-17.1,-10.4,0.1,x,x,
CCCCn1c(=O)c(F)cn(Cc2ccc(OC)c([N+](=O)[O-])c2)c1=O,0.6,3.0,-5.1,1.5,4.0,x,x,
O=C(Nc1cc(Cl)cc(Cl)c1)c1coc(=O)c(Br)c1,-4.7,-157.4,i,-195.7,-154.9,x,x,
COc1ccc(-c2cc(C(=O)NCC3CCCO3)c3cc(C)ccc3n2)cc1 (stereo not given),25.5*,i,i,-227.1,i,-40.0,-36.5,
SMILES,KLK7 zymogen act,PLCb3 inh,ADAM10 inh,ADAM17 inh,PLCg1 inh,KLK7 act conf,EDANS-DABCYL int,others
COC(=O)[C@]12C[C@H](CC(=O)NCCCN3CCCC3=O)C(=O)N(Cc3ccc(Cl)cc3Cl)C1=C[C@H](COCc1ccccc1)O[C@@H]2C,0.9,2.2,-1.5,-4.1,0.7,x,x,
O=C(CN1C(=O)NC(c2ccccc2)(c2ccccc2)C1=O)N1CCCCC1,0.1,-0.2,-4.3,-0.6,-1.4,x,x,
CCOc1cc(/C=N/NC(=O)C(=O)N/N=C/c2ccc(O)c(OCC)c2)ccc1O,15.9*,-25.2,-2.9,-6.4,-13.6,-21.5,-8.3,
Cn1c(C(=O)NN)cc2cc(OCc3ccccc3)ccc21,-0.5,-30.6,-30.6,-17.2,-19.8,x,x,
CSCCNC(=O)C1(C)CCN1C(=O)CCc1ccccc1 (stereo not given),16.1*,3.4,-0.2,-4.8,5.4,0.1,-0.1,
COC(=O)C1=C(C)N(Cc2ccc(Br)cc2)C(=S)NC1c1cccc(F)c1 (stereo not given),0.5,-0.5,-1.0,0.9,3.3,x,x,
Cc1ccccc1CN1CCCCC(NC(=O)c2cc(-c3ccccc3)no2)C1=O (stereo not given),0.8,-1.2,5.0,0.9,0.8,x,x,
Clc1ccc2nc(-c3ccc4c(c3)OCO4)cn2c1,14.3*,-367.8,i,-230.2,-260.7,7.2,7.8*,
COCCCNC(=O)C[C@H]1C[C@@]2(C(=O)OC)C(=C[C@H](COCc3ccccc3)O[C@@H]2C)N(Cc2ccc(Cl)cc2Cl)C1=O,0.2,2.1,6.5,3.4,-0.4,x,x,
C=CCNC(=O)/C(C#N)=C/c1c(N2CCN(c3cccc(Cl)c3)CC2)nc2c(C)cccn2c1=O,13.5*,-91.0,i,-233.2,-69.5,-2.6,32.9*,
O=C(NC(CO)(CO)CO)c1coc(=O)c(Br)c1,40.6*,-44.6,-242.1,-58.5,-35.7,54.2*,53.6*,
COc1ccccc1C1C=C(c2ccccc2)Nc2nnnn21 (stereo not given),20.6*,-223.5,-32.9,-5.6,-173.0,16.4*,13.5*,K7 EDANS ctr=i
C=CS(=O)(=O)c1c2cc(OC)ccc2nc2ccc(OC)cc12,21.7*,i,i,-199.0,i,-35.9,-29.1,
CCNc1nc(C23CC4CC(CC(C4)C2)C3)cs1,0.3,-0.3,1.1,0.3,2.5,x,x,
CC(C)n1nc(C(=O)Oc2ccc(Cl)cc2)c2ccccc2c1=O,0.4,-1.9,-10.1,-5.9,-1.9,x,x,
Nc1c(C(=O)NCCN2CCOCC2)c2nc3ccccc3nc2n1-c1ccccc1,28.0*,i,i,i,i,7.6,9.1*,
Cc1nn(S(=O)(=O)c2ccccc2)c(C)c1Sc1ccc([N+](=O)[O-])cc1,0.1,1.6,6.5,-0.3,0.7,x,x,
Cc1cc(C)cc(NC(=S)N2CCN(c3ccccn3)CC2)c1,0.3,2.4,-8.5,-4.9,-6.2,x,x,
